This is a sample that favours compounds with a hit; in the whole collection about 2.4% have one here.
Pol eta inh: DNA polymerase eta (human) inhibition | AID 588591 | Q9Y253 | recombinant Pol eta, fluorescent DNA replication assay | hit rate 1.2% among 390,000 | Potency, µM (titrated, usually from 114 µM), for inactives: at the highest dose activity change, negative = inhibition, actives largely listed as inhibitors; also: % is scaled to controls: 0 for no effect and ±100 for the full control effect
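Pol eta (10 nM) was preincubated with compounds for 15 min at room temperature, after which fluorescent replication substrate (50 nM final) was added to start the reaction. Fluorescence was read kinetically at 0 and 10 min.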
POLB inh: inhibitors of human DNA polymerase beta; Pol beta primer extension/strand displacement, fluorescence kinetic; hit rate 1.3% among 340,000; Potency, µM (top dose mostly 114 µM), for inactives: at the highest dose activity change, negative = inhibition, hits mostly inhibitors; also: % is scaled to controls: 0 for no effect and ±100 for the full control effect
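Pol beta (10 nM) was preincubated with compound for 15 min at room temperature. The reaction was then started with 50 nM substrate and read immediately and after a further 10 min at room temperature.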
POLK inh: inhibitors of human DNA polymerase kappa | Q9UBT6 | purified Pol kappa, fluorescent DNA synthesis assay, 10 min | Potency, µM (top dose mostly 107 µM), for the others: at the top dose activity, negative = inhibition, most hits filed as inhibitors | hit rate 0.53% among 400,000 | AID 588579; also: % is scaled to controls: 0 for no effect and ±100 for the full control effect
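Inhibition of 10 nM Pol kappa is measured by a fluorescent read-out at 0 and 10 min following addition of 50 nM substrate (final), with a 15-min room-temperature compound preincubation.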
FEN1 inh: human FEN1 inhibition; P39748; Recombinant FEN1 flap cleavage, fluorescence, 15 min; Potency, µM (top dose mostly 114 µM), inactives show at the highest dose activity change, negative = inhibition, hits mostly inhibitors; hit rate 0.35% among 390,000; AID 588795; also: % is scaled to controls: 0 for no effect and ±100 for the full control effect; nearly all actives have a fitted effect of over 65% in size
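Enzyme 10 nM, 15 min RT preincubation with compound; start with substrate 50 nM final; reads at 0 and 15 min; qHTS titration, four-parameter Hill fit.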
POLI inh: DNA polymerase iota (human) inhibition | Q9UNA4 | Pol iota fluorescent replication assay, 10 min | Potency, µM (series often up to 115 µM), without a hit: at the highest dose activity, negative = inhibition, actives largely listed as inhibitors | hit rate 1% among 390,000
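Pol iota at 10 nM preincubated 15 min with compounds at room temperature; reaction started with fluorescent substrate, 50 nM final. Fluorescence read kinetically at 0 and 10 min; buffer-only wells as negative control.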
WRN inhibitor: blocks human WRN helicase | Potency, µM (top dose mostly 114 µM), for inactives: top-dose activity change, negative = inhibition, actives largely listed as inhibitors | AID 651768 | WRN helicase unwinding, fluorescent forked duplex, kinetic | Q14191 | hit rate 0.46% among 360,000; also: % is scaled to controls: 0 for no effect and ±100 for the full control effect; nearly all actives have a fitted effect of over 55% in size
Target sequence (Q14191 whole entry, looked up): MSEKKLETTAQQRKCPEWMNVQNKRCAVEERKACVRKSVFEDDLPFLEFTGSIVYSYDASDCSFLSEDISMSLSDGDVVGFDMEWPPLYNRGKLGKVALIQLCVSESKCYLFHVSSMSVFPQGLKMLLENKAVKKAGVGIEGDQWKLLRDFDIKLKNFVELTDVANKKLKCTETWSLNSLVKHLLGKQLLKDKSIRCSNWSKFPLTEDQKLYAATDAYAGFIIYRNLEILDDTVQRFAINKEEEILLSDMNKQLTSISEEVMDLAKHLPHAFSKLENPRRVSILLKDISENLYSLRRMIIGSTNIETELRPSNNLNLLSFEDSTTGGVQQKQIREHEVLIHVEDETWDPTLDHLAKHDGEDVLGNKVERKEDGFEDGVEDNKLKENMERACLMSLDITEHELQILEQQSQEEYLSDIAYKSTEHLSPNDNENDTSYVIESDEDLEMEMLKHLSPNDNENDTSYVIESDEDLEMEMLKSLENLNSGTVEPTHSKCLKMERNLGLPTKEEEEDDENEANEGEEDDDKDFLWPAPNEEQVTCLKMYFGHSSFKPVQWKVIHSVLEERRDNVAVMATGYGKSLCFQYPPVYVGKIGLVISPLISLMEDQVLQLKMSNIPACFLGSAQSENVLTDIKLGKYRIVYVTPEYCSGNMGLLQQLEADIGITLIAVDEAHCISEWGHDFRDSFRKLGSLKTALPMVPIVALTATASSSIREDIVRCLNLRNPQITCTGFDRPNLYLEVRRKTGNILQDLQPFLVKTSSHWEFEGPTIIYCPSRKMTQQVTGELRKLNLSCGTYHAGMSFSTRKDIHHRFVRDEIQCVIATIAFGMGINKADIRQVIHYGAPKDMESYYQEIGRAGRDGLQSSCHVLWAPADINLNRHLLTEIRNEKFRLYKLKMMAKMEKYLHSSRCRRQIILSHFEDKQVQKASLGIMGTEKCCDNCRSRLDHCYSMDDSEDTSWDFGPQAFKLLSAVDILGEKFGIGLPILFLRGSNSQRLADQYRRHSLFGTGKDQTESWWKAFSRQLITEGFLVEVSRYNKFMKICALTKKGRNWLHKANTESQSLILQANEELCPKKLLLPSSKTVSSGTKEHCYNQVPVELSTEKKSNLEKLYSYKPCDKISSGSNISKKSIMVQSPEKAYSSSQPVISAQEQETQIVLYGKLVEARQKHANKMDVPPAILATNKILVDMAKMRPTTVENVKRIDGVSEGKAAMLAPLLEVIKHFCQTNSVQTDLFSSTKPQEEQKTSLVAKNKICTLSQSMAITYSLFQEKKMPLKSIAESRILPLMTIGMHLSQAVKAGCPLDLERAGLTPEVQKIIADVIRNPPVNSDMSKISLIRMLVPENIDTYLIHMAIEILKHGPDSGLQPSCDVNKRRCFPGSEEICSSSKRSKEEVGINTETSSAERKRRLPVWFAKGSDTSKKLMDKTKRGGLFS
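Enzyme (20 nM final) and test compound sit together 15 min at room temperature before substrate addition. Substrate is a single-forked duplex oligonucleotide (100 nM) labelled with fluorophore and quencher, with 2 mM ATP; helicase unwinding raises red fluorescence, read kinetically.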
An asterisk follows results filed as active; u = inconclusive; x = not tested or not shown; [ ] = another dose, or the depositor's remark. Calls follow the shape of the dose curve; as a rule, active = well fitted curve in the direction sought with a large enough effect; inconclusive = small, poorly fitted or top-dose-only effect, or another doubt; inactive = no such curve, though single readings can be large; an effect the other way counts as inactive or inconclusive. Potency is read from the fitted curve at half-maximal effect.

SMILES | Pol eta inh | POLB inh | POLK inh | FEN1 inh | POLI inh | WRN inhibitor
O=C(CCN1C(=O)/C(=C/c2ccccc2Cl)SC1=S)Nc1ccccc1C(=O)O | 79.4µM* | u | -9.6% | -13.1% | u | -14.1%
Cc1ccc2nc(-c3ccc(C)o3)c(Nc3ccc(Cl)cc3)n2c1 | x | x | -4.0% | 8.2% | 57.5% | x
Clc1ccc2c(NNc3ccccc3Cl)ccnc2c1 | 1.7% | 0.2% | -11.8% | -14.8% | 14.3% | -3.1%
Cc1cc(O)c(C(C)C)cc1N=Cc1ccccc1[N+](=O)[O-] | -23.2% | x | -6.4% | -16.8% | 20µM* | -21.7%
CN(c1ccccc1)S(=O)(=O)c1ccc2[nH]c(=O)oc2c1 | 31.6µM* | 50.1µM* | -28.0% | -3.6% | 11.2µM* | -35.9%
O=C(Nc1cccc(C(F)(F)F)c1)N1CCC(CN2CCCCCC2)CC1 | -11.7% | -3.8% | -2.2% | 15.0% | 20.8% | x
Cc1cccc(C(=O)N/N=C/c2ccoc2)c1 | u | 25.1µM* | u | 19.1% | u | -7.8%[11.6 µM]
Cc1cc(Oc2nc3ccccn3c(=O)c2/C=C(\C#N)c2nc3ccccc3s2)ccc1Cl | -17.2% | -2.3% | -13.0% | -19.0% | -8.7% | x
Cc1nc2ccc(NC(=S)NCCCO)cc2nc1C | u | -0.3% | -14.2% | -0.6% | 17.8µM* | 1.8%
CC1(C)CC(=O)C2=C(C1)OC(N)=C(C#N)C2c1ccc[nH]1 (configuration not stated) | -14.8% | 20µM* | 79.4µM* | 7.7% | 28.2µM* | -13.1%[57.1 µM]
Nc1ccc(C(=O)OCC(=O)Nc2cccc(S(=O)(=O)NC3=NCCCCC3)c2)cc1[N+](=O)[O-] | -8.7% | x | -3.3% | 0.5% | 64.7% | -19.9%
O=S(=O)(c1ccc(Cl)cc1)N1CCN(c2nc(-c3cccc(Br)c3)nc3ccccc23)CC1 | x | x | -13.2% | -6.3% | 68.3% | x
COc1ccc(-c2cc3c(=O)n(CC(=O)Nc4cc(C)ccc4C)ccn3n2)cc1 | x | 44.7µM* | -7.4%[60.1 µM] | 9.1% | 11.3% | x
CC(C)=CC[C@@H](O)C1=CC(=O)c2c(O)ccc(O)c2C1=O | x | x | 0.891µM* | x | x | x
Cc1cccc(N2CC34C=CC(O3)C(C(=O)O)C4C2=O)c1 (configuration not stated) | 6.3% | 0.6% | -9.8% | 4.5% | -5.6% | -1.5%
CC1(C)CC[C@]2(C(=O)O[C@@H]3OC(CO)[C@@H](O)[C@H](O)[C@H]3O)CC[C@]3(C)C(=CCC4[C@@]5(C)CC[C@H](O[C@@H]6OC(C(=O)O)[C@@H](O)[C@H](O)[C@H]6O)C(C)(C)C5CC[C@]43C)[C@@H]2C1 (some centres not stated) | u | x | -27.6% | -2.8% | -25.3% | 11.4%
COC(=O)COc1c(/C=C\c2nc(O)c([N+](=O)[O-])c(=O)[nH]2)cccc1OC | -15.6% | 11.5% | -2.9% | -2.2% | u | 0.8%
O=C(/C=C/c1ccc(I)cc1)c1ccc(B(O)O)cc1 | x | x | 5.8%[60.1 µM] | x | x | x
Cc1ccc(C(=O)N/N=C\c2ccc(-c3ccc(Cl)c(Cl)c3)o2)cn1 | -30.3% | 20µM* | -19.6% | -21.3% | -18.9% | -33.1%

Source: PubChem BioAssay
